Measurements reported in PubChem BioAssay AID463173 (ICCB-Longwood Screening Facility, Harvard Medical School, 2010).
Out of some 52,000 compounds screened, about 4,300 (8.3%) were called active. No stated cut-off is given here; in the data, active means survival mostly below about 52% (no sharp cut-off); inactive means mostly above about 56%. For the sample, actives were picked, then their nearest neighbours and some compounds at random.

tested on: DeltatarO mutant; assay: growth inhibition of S. aureus wild type versus tarO mutant, primary screen, teichoic acid synthesis inhibitors, RN4220, OD600 (AID 463173); conditions: OD600, 18 h, active compounds read low, screened at 18.75 µg/mL (by protocol)

Row | Compound | survival
1 | O=C(Nc1cc(-c2nc3cc(Cl)ccc3o2)ccc1Cl)c1ccco1 | 41% (active)
2 | CCn1c(C(=O)NCc2ccc(F)cc2)cc2oc3ccccc3c21 | 89% (inactive)
3 | Cc1ccc(Nc2ncnc3onc(C)c23)cc1Cl | 67% (inactive)
4 | Cc1oc2ncn(CC(C)C)c(=O)c2c1C(=O)Nc1cc(F)ccc1F | 65% (inactive)
5 | Cc1ccccc1CNC(=O)c1ccc(Cn2c(SCc3ccccc3)nc3cccnc32)cc1 | 0% (active)
6 | NS(=O)(=O)c1ccc(CCNC(=O)C2CCN(c3ncnc4c3nc3n4CCCCC3)CC2)cc1 | 83% (inactive)
7 | c1ccc(-c2nc3ccccn3c2NC2CCCC2)nc1 | 1% (active)
8 | CCOC(=O)c1c(Nc2ccc(C)c(C)c2)nnc(-c2ccccc2)c1-c1ccccc1 | -5% (active)
9 | Cc1ccc(N2CCN(C(=O)C3CCN(S(=O)(=O)c4ccc5c(c4)oc(=O)n5C)CC3)CC2C)cc1 (stereo not drawn) | 109% (inactive)
10 | CCC(CC)c1nn2c(=O)cc(COc3ccc(NC(=O)c4cccc(Cl)c4)cc3)nc2s1 | 79% (inactive)
11 | CC1CCN(c2nc3c(S(=O)(=O)c4cccc(Cl)c4)nnn3c3ccsc23)CC1 | 81% (inactive)
12 | O=C(Nc1cccnc1)c1ccccc1Oc1ccccc1 | 65% (active)
13 | COc1c(C)cc(NS(=O)(=O)c2ccc3c(c2)OCCO3)cc1C | 72% (inactive)
14 | COCCn1c(CNC(=O)c2cccc(C)c2)nc2cccnc21 | 95% (inactive)
15 | O=C(O)Cn1nnnc1SCC(=O)Nc1ccc(F)cc1F | 75% (inactive)
16 | CCCCN(CC)CCNC(=O)c1nn(C)c2c1CS(=O)(=O)c1ccccc1-2 | 56% (inactive)
17 | Cc1nn2c(=O)cc(COc3ccc(/C=C(\C#N)C(=O)Nc4ccc(F)cc4)cc3)nc2s1 | 58% (inactive)
18 | CCOC(=O)c1cc(S(=O)(=O)Nc2cc(OC)ccc2OC)[nH]n1 | 119% (inactive)
19 | CCS(=O)(=O)c1nc(S(=O)(=O)c2ccc(C)cc2)c(NCCCOC)s1 | 97% (inactive)
20 | COc1ccc(CCNC(=O)c2nc(SCc3ccc(F)cc3)ncc2Cl)cc1OC | 46% (active)
21 | Clc1ccccc1CNc1nc2ccccc2c2nc(-c3ccccc3)nn12 | 108% (inactive)
22 | COC(=O)c1ccc2c(=O)n(CCCCCC(=O)N3CCN(c4cc(Cl)ccc4C)CC3)c(=O)[nH]c2c1 | 129% (inactive)
23 | COc1cccc(OCc2cc(=O)n3cc(C)sc3n2)c1 | 40% (active)
24 | O=C(Nc1cccc(F)c1)C1CCN(S(=O)(=O)c2cccc3nsnc23)CC1 | 83% (inactive)

Row | Compound | survival
25 | O=C(O)CCc1nnc2cnc3ccccc3n12 | 171% (inactive)
26 | Cc1ccc(-n2ncc3c(NCCc4ccccc4)ncnc32)cc1Cl | 65% (inactive)
27 | COc1ccc(Cn2nnc3c(=O)[nH]c(C4CCCN(C(=O)c5ccccc5Cl)C4)nc32)cc1OC (stereo not drawn) | 80% (inactive)
28 | Cc1cccc(-c2noc(CSc3nc(-c4ccc(F)cc4)cc(=O)[nH]3)n2)c1 | 83% (inactive)
29 | CC(C)CN(CCNC(=O)CCN1N=C(c2ccccc2)CCC1=O)CC(C)C | 84% (inactive)
30 | COC(=O)c1c(SC)nc2ccccc2c1OCc1ccc(Cl)cc1 | 92% (inactive)
31 | CC(=O)c1cccc(NC(=O)Cc2noc3ccccc23)c1 | 49% (inactive)
32 | CCC(C)NC(=O)c1nn(-c2ccc(C)cc2)nc1CO (stereo not drawn) | 94% (inactive)
33 | Cc1ccc2oc(-c3cccc(NC(=O)c4cccc5c(Br)cccc45)c3)nc2c1 | 153% (inactive)
34 | CCc1ccc(NC(=O)Cn2c(C(=O)OC)cc3oc(C)cc32)cc1 | 65% (inactive)
35 | COC(=O)CSc1nc2ccccc2s1 | 94% (inactive)
36 | N#Cc1ccc(CSc2nnc(-c3ccc(Br)cc3)o2)cc1 | 87% (inactive)
37 | COc1ccc(Nc2c3c(nc4ccc(NC(=O)/C=C/c5cccc(OC)c5OC)cc24)CCCC3)cc1OC | 66% (inactive)
38 | CN(C)c1ccc(CNC(=O)c2ccccc2NC(=O)c2nsc3ccccc23)cc1 | 73% (inactive)
39 | COc1cccc(CNCCSc2nnnn2C)c1OCc1ccc(Cl)cc1 | 62% (inactive)
40 | COc1ccc(OC)c(CNCc2c(C(=O)O)n(Cc3ccccc3)c3cc(OC)ccc23)c1 | 77% (inactive)
41 | CCOc1ccc(NC(=O)CN(c2ccc(C)cc2)S(=O)(=O)c2cccs2)cc1 | 83% (inactive)
42 | COc1ccc(-c2nn(C)c3sc(C(=O)N4CCN(c5cccc(Cl)c5)CC4)cc23)cc1OC | 54% (active)
43 | CCNC(=O)C1CN(S(=O)(=O)c2ccccc2)CCN1S(=O)(=O)c1ccccc1 (stereo not drawn) | 75% (inactive)
44 | CCOc1cc(C(Nc2cc(C)ccn2)c2ccc3cccnc3c2O)ccc1OC (stereo not drawn) | 146% (inactive)
45 | COc1ccc(-n2c(=O)c3c4c(sc3n(Cc3ccccc3C)c2=O)CCCC4)c(OC)c1 | 64% (inactive)
46 | Cc1cccc(CC(=O)Nc2c(C(=O)Nc3cccc(F)c3)oc3ccccc23)c1 | 57% (inactive)
47 | CCOC(=O)c1c(NC(=O)c2cc(-c3cccc(Cl)c3)on2)sc(C(C)=O)c1C | 56% (inactive)
48 | CN1CCN(C(=O)C23CC4CC(CC(C4)C2)C3)CC1 | 111% (inactive)

Row | Compound | survival
49 | CCCCN(CCCC)C1=C(C(=O)c2ccccc2)N(CC)S(=O)(=O)c2ccccc21 | 60% (active)
50 | CN(C)S(=O)(=O)N(CC(=O)NCCSc1ccc(Cl)cc1)c1ccccc1 | 50% (inactive)
51 | Cc1ccc(CN2c3ccccc3-c3nc(SCC(=O)Nc4c(C)cc(C)cc4C)ncc3S2(=O)=O)cc1 | 128% (inactive)
52 | Cc1ccc(-c2cnc(NCc3c(F)cccc3Cl)n2C)cc1 | -4% (active)
53 | Cn1c(C(=O)Nc2cccc(C(F)(F)F)c2)cc2c(=O)n3ccccc3nc21 | 98% (inactive)
54 | COC(=O)c1ccc(NC(=O)CN(Cc2ccccc2)S(=O)(=O)c2ccc(C)cc2)cc1 | 42% (active)
55 | CCOC(=O)c1oc2ccc(S(=O)(=O)n3nc(-c4cc(OC)c(OC)c(OC)c4)cc3N)cc2c1C | 73% (inactive)
56 | O=C(COCc1cc(-c2cccs2)on1)N1CCN(c2ccc(F)cc2)CC1 | 98% (inactive)
57 | COc1ccccc1CNC(=O)CCNS(=O)(=O)c1ccc2c(c1)CCCC(=O)N2 | 60% (inactive)
58 | Cc1ccccc1-c1noc(-c2ccc(N3CCCC3)c([N+](=O)[O-])c2)n1 | 65% (inactive)
59 | Cc1ccc2c(CN3CCN(C(=O)c4ccc(Br)cc4)CC3)cc(=O)oc2c1 | 51% (inactive)
60 | CC(C)C(=O)Nc1cccc(C(=O)Nc2nncs2)c1 | 87% (inactive)
61 | COc1ccc(CCNC(=O)C2CCCN(c3nc4c(C)cc(C)cc4s3)C2)cc1OC (stereo not drawn) | 81% (inactive)
62 | COc1cc(OC)c(NC(=O)N2CCC(CN3CCCC3)CC2)cc1Cl | 84% (inactive)
63 | Cc1ccc(CNC(=O)c2cc3sccc3n2Cc2ccc(F)cc2)cc1 | 83% (inactive)
64 | CCOc1ccc(NC(=O)Cn2cc(C(=O)c3ccc(CC)cc3)c(=O)c3cc(OC)c(OC)cc32)cc1 | 98% (inactive)
65 | CC(C)Oc1ccc(CNC(=O)c2ccc(Cn3c(=O)c4cccn4c4cccnc43)cc2)cc1 | 55% (inactive)
66 | CCCN1CCc2nc(N3CCN(c4ncccn4)CC3)ncc2C1 | 75% (inactive)
67 | CCc1ccccc1NC(=O)N1CC(C)Sc2ccccc21 (stereo not drawn) | 77% (inactive)
68 | CCc1cccc(CC)c1-n1nnc2c(sc3nc(C)cc(C)c32)c1=O | 83% (inactive)
69 | COc1ccc(-c2nc3ccccc3n3c(-c4ccc(OC)cc4)c4c(=O)n(C)c(=O)n(C)c4c23)cc1 | 84% (inactive)
70 | Cc1cc(NC(=O)CN2CCC(O)CC2)nc2c1c(=O)oc1ccccc12 | 83% (inactive)
71 | COc1cc2oc(=O)c(CC(=O)NCc3ccc(OC)c(OC)c3)c(C)c2cc1Cl | 71% (inactive)
72 | COc1ccc(OCC(=O)Nc2cc(-c3ccccc3F)nn2-c2ccccc2)cc1 | 92% (inactive)

Row | Compound | survival
73 | COc1cccc(CNC(=O)CCc2nnc3n(C)c(=O)c4sccc4n23)c1 | 63% (inactive)
74 | CC(C)c1ccc(OCC(=O)Nc2cc(-c3ccccc3)no2)cc1 | 110% (inactive)
75 | Cc1cc(NC(=O)CCCn2c(C)c3cnn(-c4ccccc4)c(=O)c3c2C)ccc1Br | 71% (inactive)
76 | CCOC(=O)c1scc(-c2ccc(C)cc2)c1S(=O)(=O)N1CCN(c2ccccc2)CC1 | 73% (inactive)
77 | Cc1ccc(NC(=O)c2sc3ncnc(N(C)C4CCCCC4)c3c2C)cc1 | 144% (inactive)
78 | CCOC(=O)c1c(NC(=O)c2nc(SC(C)C)ncc2Cl)sc2c1CCCC2 | 56% (active)
79 | COc1ccc(/C=C/c2nc(-c3ccccc3O)n(-c3ccccc3)n2)cc1OC | 13% (active)
80 | Cc1ccccc1NC(=O)Cn1c(=O)n(Cc2ccccc2)c(=O)c2c(C)c(C)sc21 | 136% (inactive)
81 | O=C(NCc1ccccc1)c1nc(S(=O)(=O)Cc2ccccc2)ncc1Cl | 18% (active)
82 | Cc1cc(C)cc(NC(=O)C2CCC(CNS(=O)(=O)c3ccc4c(c3)C(C)(C)C(=O)N4C)CC2)c1 (stereo not drawn) | 102% (inactive)
83 | COc1ccc(C2CC(=O)c3cc(-c4nc(-c5ccc(Cl)cc5)c(C)s4)c(=O)[nH]c3C2)cc1 (stereo not drawn) | 70% (active)
84 | O=C(Cc1ccc(-c2ccccc2)cc1)NCCS(=O)(=O)N1CCN(c2ccccc2)CC1 | 122% (inactive)
85 | Cc1ccc(C)c(NC(=O)CCc2c(C)nn(-c3ccc(N4CCCC4)nn3)c2C)c1 | 67% (inactive)
86 | COc1ccccc1NC(=O)Cn1c(=O)n(Cc2ccccc2)c(=O)c2sc3ccccc3c21 | 68% (active)
87 | COc1ccc2cc(CNc3ccccc3)c(=O)n(CC(=O)Nc3ccc(C(C)=O)cc3)c2c1 | 68% (inactive)
88 | Cc1ccc(OCc2nc(-c3ccc(C(=O)N4CCN(c5ccc(Cl)cc5)CC4)cc3)oc2C)cc1 | 76% (inactive)
89 | O=C(Cn1nc(-c2ccccc2)c2cnc3ccccc3c21)Nc1ccccc1 | 76% (inactive)
90 | COc1ccc(NC(=O)Cn2nnnc2-c2ccccc2F)c(C)c1 | 74% (inactive)
91 | Cc1ccc(C2C=C(c3ccc(Cl)cc3)Nc3nc(NS(=O)(=O)c4ccccc4)nn32)cc1 (stereo not drawn) | 62% (inactive)
92 | COc1ccccc1NC(=O)c1sc2nc3c(cc2c1N)CN(Cc1ccccc1)CC3 | 101% (inactive)
93 | COc1ccc(Cc2nc3ccccc3n2Cc2ccccc2C)cc1 | -3% (active)
